Screens as filed in PubChem.
A selection: hits, their analogues and other compounds. The true share with any hit is near 19%.
IL-1B inflam inh: inhibitors of inflammasome signaling (IL-1 beta secretion); THP-1 LPS/ATP IL-1B secretion, AlphaLISA, 16 h; stronger effect = lower value; activity change, % at 57.5 µM; actives 4.7% (n = 360,000); AID 743279; in the data active = activity change below about -50%; inconclusive = mostly about -30% to -49%; note: % is set by controls: 0 for no effect and ±100 for the full control effect
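THP-1 cells pretreated 1 hr with compounds (up to 57.5 uM final), then stimulated with LPS (250 ng/mL final) plus ATP (1.25 mM final); secreted IL-1B measured by AlphaLISA after 16 hr, decreased signal indicating inhibition.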
TDP1 cell noCPT: qHTS for Inhibitors of human tyrosyl-DNA phosphodiesterase 1 (TDP1): qHTS in cells in absence of CPT. AID 686978, 2013. actives 15% (n = 420,000). Potency, µM (titrated, usually from 46.2 µM), for inactives: at the highest dose activity change, negative = growth inhibition, actives largely listed as inhibitors. DT40 Tdp1-/- hTDP1 cells, no CPT, ATP luminescence, 48 h; note: potency is the fitted concentration of half-maximal effect; % is set by controls: 0 for no effect and ±100 for the full control effect; nearly all actives have a fitted effect of over 55% in size
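A cellular qHTS used chicken DT40 cells lacking endogenous Tdp1 but carrying stably transfected human TDP1. Compounds were applied without camptothecin, and cell growth kinetics were judged by ATP-dependent luminescence after ≥48 hr.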
HepG2 tox: HepG2 cytotoxicity, counter-screen for TGF-b inhibitors | Potency, µM (series often up to 46.1 µM), for inactives: at the top dose activity change, negative = cytotoxicity, hits mostly cytotoxic | actives 0.76% (n = 410,000) | HepG2 CAGA-GFP viability, ATP luminescence, 18 h; note: potency is the fitted concentration of half-maximal effect
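CellTiter-Glo luminescence gave cytotoxicity after 18 hours at 37 degrees C. The cells were HepG2 CAGA-GFP in 1% FBS DMEM, stimulated with 500 pg/mL TGF-beta after compound addition. %Activity was normalised to no-cell wells (complete cell-killing) and DMSO (no toxicity), and curves were fitted and classified.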
TDP1 inh: TDP1 (human) enzyme inhibition; AID 485290; actives 0.28% (n = 350,000); Q9NUW8; recombinant TDP1, AlphaScreen DNA substrate cleavage; Potency, µM (doses to about 130 µM), without a hit: top-dose activity change, negative = inhibition, actives largely listed as inhibitors; note: potency is the fitted concentration of half-maximal effect; % is set by controls: 0 for no effect and ±100 for the full control effect; nearly all actives have a fitted effect of over 40% in size
Target sequence (Q9NUW8 whole entry, looked up): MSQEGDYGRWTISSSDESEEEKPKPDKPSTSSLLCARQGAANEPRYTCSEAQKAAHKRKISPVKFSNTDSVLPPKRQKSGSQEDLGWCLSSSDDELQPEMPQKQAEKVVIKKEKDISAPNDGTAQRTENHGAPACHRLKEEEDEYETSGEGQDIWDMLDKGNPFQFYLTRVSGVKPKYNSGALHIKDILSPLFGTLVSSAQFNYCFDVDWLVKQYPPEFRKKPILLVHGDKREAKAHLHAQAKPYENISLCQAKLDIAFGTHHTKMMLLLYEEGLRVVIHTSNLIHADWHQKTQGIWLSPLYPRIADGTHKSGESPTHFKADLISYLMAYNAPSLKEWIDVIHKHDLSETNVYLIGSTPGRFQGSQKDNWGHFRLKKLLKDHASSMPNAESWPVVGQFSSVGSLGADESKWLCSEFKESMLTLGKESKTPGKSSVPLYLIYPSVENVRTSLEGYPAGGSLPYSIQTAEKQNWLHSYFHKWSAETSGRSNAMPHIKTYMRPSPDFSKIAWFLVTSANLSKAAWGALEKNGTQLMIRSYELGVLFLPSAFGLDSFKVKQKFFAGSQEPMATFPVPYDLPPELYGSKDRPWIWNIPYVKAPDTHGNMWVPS
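Compounds were preincubated with Tdp1 (1 nM final) for 15 min at room temperature before substrate (15 nM final) started a 5 min reaction; beads (10 ug/ml final) were then added for 10 min before AlphaScreen detection.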
TGFb SMAD3 inh: inhibitors of TGF-b signaling; Potency, µM (top dose mostly 46.1 µM), inactives show top-dose activity, negative = inhibition, usual class: inhibitors; HepG2 CAGA-GFP TGF-b/SMAD3 reporter, GFP fluorescence, 18 h; TGF-beta stimulated, 500 pg/mL final; AID 588855; actives 1.2% (n = 410,000); note: potency is the fitted concentration of half-maximal effect; % is set by controls: 0 for no effect and ±100 for the full control effect; nearly all actives have a fitted effect of over 65% in size
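TGF-beta reporter screen: HEPG2 CAGA-GFP, 1% FBS, 500 pg/mL TGF-beta final, 18 h; per-cell GFP summed per well; curves fitted and categorized by class.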
DT40 TDP1 CPT: growth inhibition of DT40 Tdp1-/-;hTDP1 cells with camptothecin (screen for TDP1 inhibitors); chicken DT40 Tdp1-/-;hTDP1 cells + 20 nM CPT, ATP luminescence, 48 h; Potency, µM (series often up to 46.2 µM), inactives show at the top dose activity change, negative = growth inhibition, usual class: inhibitors; actives 12% (n = 420,000); AID 686979; note: potency is the fitted concentration of half-maximal effect; % is set by controls: 0 for no effect and ±100 for the full control effect; nearly all actives have a fitted effect of over 55% in size
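Chicken DT40 Tdp1-/- cells complemented with human TDP1, 400 cells/well, exposed to compounds plus 20 nM camptothecin for at least 48 h at 37 C; viability read as ATP content by CellTiter-Glo luminescence.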
* marks the source's active call; other numbers are inactive results; u = inconclusive; x = not tested or not shown; [ ] = another dose, or the depositor's remark. Unless noted, calls come from the whole dose curve; as a rule, active = well fitted curve in the direction sought with a large enough effect; inconclusive = small, poorly fitted or top-dose-only effect, or another doubt; inactive = no such curve, though single readings can be large; an effect the other way counts as inactive or inconclusive.

SMILES	IL-1B inflam inh	TDP1 cell noCPT	HepG2 tox	TDP1 inh	TGFb SMAD3 inh	DT40 TDP1 CPT
CCc1ncc(C(O)c2ccc(Cl)cc2)n1Cc1ccccc1 (stereo not drawn)	17	12µM*	-19%	x	u	18µM*
O=CNc1cc(-c2cccc(F)c2)cn2c(-c3ccc(F)cc3)cnc12	2	u	-11%	x	u	29µM*
CCCCNC(=O)Cn1c(SCc2cccc(F)c2)nc2ccncc21	x	u	-9%	2%	-11%	u
CCCOc1cccc(OCC(=O)Nc2nc3ccccc3[nH]2)c1	10	u	-36%	0%	0%	u
O=C(Nc1c2c(nc3ccccc13)CCCC2)c1ccccc1F	2	u	-47%	3%	u	-24%
COc1cc(OC)cc(N2C(=O)N(CC(=O)c3ccc(F)cc3)c3ccccc3S2(=O)=O)c1	x	-19%	-6%	5%	4%	-21%
CCC(C)(C)n1nnnc1C(c1ccncc1)N1CCC(C)CC1 (stereo not drawn)	-2	-3%	7%	1%	-27%	-17%
N#Cc1c(-c2cccs2)cc(-c2ccccn2)nc1N	-11	5.8µM*	-7%	3%	-26%	5.8µM*
O=C(Nc1ccc(-c2nnc(-c3ccco3)o2)cc1)C(c1ccccc1)c1ccccc1	-8	8.2µM*	-14%	6%	-10%	9.2µM*
COc1ccc2nc(NC(=O)c3ccco3)sc2c1	-7	u	-44%	x	-11%	u
O=C1CC(c2cccc(Cl)c2)Cc2nc(N3CCOCC3)ncc21 (stereo not drawn)	13	21µM*	-1%	10%	-12%	u
O=C(O)c1cc(-c2c[nH]c3ccccc23)nc2ccc3ccccc3c12	18	-2%	-8%	0%	-15%	11%
Cc1ccc(N(CC(=O)NCc2ccco2)C(=O)CNS(=O)(=O)c2ccc(F)cc2)c(C)c1	-95*	-15%	2%	4%	-1%	-7%
Cc1cc(C)cc(OCCSc2nc3ccc(NC(=O)c4ccc5c(c4)OCO5)cc3s2)c1	x	5.2µM*	3%	2%	-11%	u
COc1ccc(N2C(=O)[C@@H]3C[C@H]2CN3Cc2ccc3nccnc3c2)cc1Cl	x	u	x	x	x	11%[9.04 µM]
O=C(CN1C(=O)NC2(CCOc3ccccc32)C1=O)Nc1cccc(Cl)c1 (stereo not drawn)	-10	u	-18%	3%	-12%	u
COc1ccc(-c2ccc(-c3cc(=O)oc4c(C(C)C)ccc(C)c34)cc2)cc1	41	21µM*	-12%	-1%[56.1 µM]	4%	23µM*
CCN(Cc1ccccc1)C(c1ccc(C(F)(F)F)cc1)c1nnnn1C(C)(C)C (stereo not drawn)	-1	21µM*	1%	x	1%	u
C=CCC[C@H](Cc1ccc(F)cc1)C(=O)OC[C@@H](NC(=O)[C@@H](CC=C)CC(=O)N(CCO)Cc1ccccc1)C(C)(C)C	u	u	-6%	0%	u	26µM*
Cc1cccc(NC(=S)N=Nc2c(O)n(C)c3ccc(S(=O)(=O)N4CCOCC4)cc23)c1	3	3.3µM*	-7%	-5%	-8%	3.7µM*
COc1ccc(NC(=O)CSc2n[nH]c(-c3ccccn3)n2)cc1	150	23µM*	-35%	x	-13%	16µM*
Cc1ccnc(N2CCN(C(=O)CSc3nc4ccccc4nc3N3CCC(C)CC3)CC2)c1	11	u	-34%	0%	u	u
CCN(CC)CCOC(=O)c1ccc(NC(=O)c2cn(-c3ccccc3)nc2-c2cccs2)cc1	-53*	21µM*	-82%	6%	u	u
CCOc1ccc(NC(=O)Cn2nnc(-c3ccccc3F)n2)cc1	27	u	-11%	8%	-8%	21µM*
Cc1c(NC(=O)Nc2ccc(Cl)cc2)c(=O)n(-c2ccccc2)n1C	5	0%	6%	0%	1%	-6%
SMILES	IL-1B inflam inh	TDP1 cell noCPT	HepG2 tox	TDP1 inh	TGFb SMAD3 inh	DT40 TDP1 CPT
Cc1cccc(-c2cc(NC(=O)C(C)(C)C)n(-c3ccccc3)n2)c1	x	u	-2%	3%	-6%	-29%
Cc1ccn2c(=O)nc(SCC(=O)N3N=C(c4cccs4)CC3c3ccc(F)cc3)nc2c1 (stereo not drawn)	-12	18µM*	-22%	-13%	-18%	u
COc1ccc(Nc2nc3ccccc3nc2NS(=O)(=O)c2ccc(Cl)cc2)cc1OC	x	u	-24%	x	u	9.2µM*
COCCn1c(=N)c(C(=O)NC2CCCC2)cc2c(=O)n3cc(C)ccc3nc21	x	3%	-5%	x	5%	0%
COCCN(CCOC)c1nc(C)nc2c1nc(-c1ccccc1)n2CCN1CCOCC1	x	x	x	-1%	x	x
CCOc1ccc(/C=N/NC(=O)c2ccc(Cn3cc([N+](=O)[O-])cn3)o2)cc1	-4	-23%	-13%	0%	-6%	-20%
O=C(Nc1ccccc1)N(Cc1cccs1)C1CCCC1	-1	u	-21%	2%	-18%	u
C1CCC(CNc2c3c(nc4nnnn24)CCCC3)CC1	-9	12µM*	-4%	6%	16%	u
Cc1ccccc1NC(=O)c1ccc(-c2ccc(Cl)cc2Cl)o1	-11	13µM*	6%	-6%	u	u
COc1cccc(C2(c3cccc(OC)c3)CC2C(=O)Nc2cccc3ccccc23)c1 (stereo not drawn)	16	26µM*	4%	1%	-1%	u
CC(=O)c1cc(F)c(N2CCN(C(=O)Cc3ccccc3)CC2)cc1C	-13	15µM*	4%	-4%	-7%	15µM*
Cc1ccc(Cn2ncc3c4sc(C)cc4n(C)c3c2=O)cc1	x	x	x	-7%	x	x
CNC(=O)C1CC(=O)N(c2ccc(OCC(=O)Nc3ccc(F)cc3)cc2)C1 (stereo not drawn)	28	-24%	8%	x	6%	1%
COc1ccc2[nH]c(=O)c(CNc3ccc(C)cc3C)cc2c1	-13	21µM*	-12%	x	0%	5.8µM*
COc1cccc(NC(=O)CN2C(=O)CSc3ccc(S(=O)(=O)N4CCC(C)CC4)cc32)c1	-89*	u	-7%	7%	u	u
O=C(c1cc(C(F)(F)F)cc(C(F)(F)F)c1)N1CCC[C@@]2(CCN(Cc3nccs3)C2)C1	x	-29%	x	x	x	14%
